Where a name gives a salt, the structure may show the parent alone.
The compounds below were run on Salmonella enterica typhimurium (assay: growth AUC normalised to DMSO control (fraction of control); higher = less growth inhibition, active = hit call of the paper). Details: 20 µM;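 active = AUC significantly below DMSO controls by Student t-fit with adjusted P under 0.01; inactive = not significantly reduced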.
How it was run: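 For the AUC endpoint, growth curves were integrated by the trapezoidal rule up to the exponential-to-stationary transition and normalised to DMSO controls on the same plate. The curves came from OD578 readings taken hourly for 24 h, in three biological replicates. Pathogens had been passaged anaerobically twice and inoculated at an OD578 of 0.01 into pre-reduced mGAM plates carrying 20 μM compound and 1% DMSO, sealed with breathable membranes. Medium for Haemophilus parainfluenzae also contained hemin and NAD.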

Row | Structure (SMILES) | growth AUC normalised to DMSO control
1 | CCN[C@H]1CN(CCCOC)S(=O)(=O)c2sc(S(N)(=O)=O)cc21 [Brinzolamide] | 0.965 (inactive)
2 | CN1CCCN=C1/C=C/c1cccs1 [Pyrantel tartrate] | 0.999 (inactive)
3 | CN1CCc2cccc3c2[C@H]1Cc1ccc(O)c(O)c1-3 [R(-) Apomorphine hydrochloride hemihydrate] | 0.999 (inactive)
4 | CCCCCCCN(CC)CCCC(O)c1ccc(NS(C)(=O)=O)cc1 (stereo not given) [Ibutilide fumarate] | 0.991 (inactive)
5 | Clc1ccc2c(c1)C(N1CCNCC1)=Nc1ccccc1O2 [Amoxapine] | 0.988 (inactive)
6 | Cc1c(OCC(F)(F)F)ccnc1C[S+]([O-])c1nc2ccccc2[nH]1 (stereo not given) [Lansoprazole] | 1 (inactive)
7 | Nc1ccc(/N=N/c2ccccc2)c(N)n1 [Phenazopyridine hydrochloride] | 0.969 (inactive)
8 | C[C@]12CC[C@@H]3c4ccc(O)cc4C[C@@H](CCCCCCCCC[S+]([O-])CCCC(F)(F)C(F)(F)F)[C@H]3[C@@H]1CC[C@@H]2O (stereo not given in full) [Fulvestrant] | 1.01 (inactive)
9 | OCCOCCN1CCN(C(c2ccccc2)c2ccc(Cl)cc2)CC1 (stereo not given) [Hydroxyzine dihydrochloride] | 0.992 (inactive)
10 | CNCCCC12CCC(c3ccccc31)c1ccccc12 [Maprotiline hydrochloride] | 1 (inactive)
11 | CC[C@H](C)C(=O)O[C@H]1C[C@H](O)C=C2C=C[C@H](C)[C@H](CC[C@@H](O)C[C@@H](O)CC(=O)O)[C@H]21 [Pravastatin] | 1.04 (inactive)
12 | S=c1[nH]cnc2nc[nH]c12 [Mercaptopurine] | 0.997 (inactive)
13 | CC/C(=C(\c1ccccc1)c1ccc(OCCN(C)C)cc1)c1ccccc1 [Tamoxifen citrate] | 1.01 (inactive)
14 | CC(=O)OCC(=O)[C@@]1(O)CC[C@H]2[C@@H]3CCC4=CC(=O)CC[C@]4(C)[C@@]3(F)[C@@H](O)C[C@@]21C [Fludrocortisone acetate] | 0.995 (inactive)
15 | CC[C@@H](CO)NCCN[C@@H](CC)CO [Ethambutol dihydrochloride] | 0.943 (inactive)
16 | O=C(Nc1cccc2c(=O)cc(-c3nnn[nH]3)oc12)c1ccc(OCCCCc2ccccc2)cc1 [Pranlukast] | 1.01 (inactive)
17 | CC(=C(CCO)SSCC1CCCO1)N(C=O)Cc1cnc(C)nc1N (stereo in doubt) [Fursultiamine hydrochloride] | 1.01 (inactive)
18 | Cc1ncc([N+](=O)[O-])n1CC(O)CCl (stereo not given) [Ornidazole] | 0.995 (inactive)
19 | CCC(=O)O[C@]1(C(=O)SCF)[C@H](C)C[C@H]2[C@@H]3C[C@H](F)C4=CC(=O)C=C[C@]4(C)[C@@]3(F)[C@@H](O)C[C@@]21C [Fluticasone propionate] | 0.996 (inactive)
20 | Cc1cccc(C)c1OCC(C)N (stereo not given) [Mexiletine hydrochloride] | 1.01 (inactive)

Row | Structure (SMILES) | growth AUC normalised to DMSO control
21 | CCC(=O)OCC(=O)[C@@]1(OC(=O)CC)[C@H](C)C[C@H]2[C@H]3[C@H]([C@@H](O)C[C@@]21C)[C@@]1(C)C=CC(=O)C=C1C[C@H]3Cl [Alclometasone dipropionate] | 1 (inactive)
22 | NC(=O)c1cccnc1 [Nicotinamide] | 1.02 (inactive)
23 | c1ccc(CC2=NCCN2)cc1 [Tolazoline hydrochloride] | 1.01 (inactive)
24 | COc1cccc2c1C(=O)c1c(O)c3c(c(O)c1C2=O)C[C@@](O)(C(=O)CO)C[C@@H]3O[C@H]1C[C@H](N)[C@H](O)[C@H](C)O1 [Doxorubicin hydrochloride] | 0.942 (active)
25 | CC(=O)NC[C@H]1CN(c2ccc(N3CCOCC3)c(F)c2)C(=O)O1 [Linezolid] | 0.885 (active)
26 | NC1CCN(c2nc3c(cc2F)c(=O)c(C(=O)O)cn3-c2ccc(F)cc2F)C1 (stereo not given) [Tosufloxacin hydrochloride] | 0.00626 (active)
27 | CCn1cc(C(=O)O)c(=O)c2cc(F)c(N3CCNCC3)cc21 [Norfloxacin] | 0.00731 (active)
28 | CCC1=C(C)CN(C(=O)NCCc2ccc(S(=O)(=O)NC(=O)N[C@H]3CC[C@H](C)CC3)cc2)C1=O [Glimepiride] | 1.02 (inactive)
29 | COc1ccc(C(=O)c2ccccc2O)c(O)c1 [Dioxybenzone] | 0.977 (inactive)
30 | C[C@H](O)C(=O)Nc1c(I)c(C(=O)NC(CO)CO)c(I)c(C(=O)NC(CO)CO)c1I [Iopamidol] | 1.03 (inactive)
31 | CCCOc1ccccc1-c1nc2[nH]nnc2c(=O)[nH]1 [Zaprinast] | 0.998 (inactive)
32 | CCCCc1oc2ccccc2c1C(=O)c1cc(I)c(OCCN(CC)CC)c(I)c1 [Amiodarone hydrochloride] | 0.999 (inactive)
33 | CC(C(=O)O)c1ccc(-c2ccccc2)c(F)c1 (stereo not given) [Flurbiprofen] | 0.986 (inactive)
34 | C[C@]12C=CC(=O)C=C1CC[C@@H]1[C@@H]2[C@@H](O)C[C@@]2(C)[C@H]1CC[C@]2(O)C(=O)CO [Prednisolone] | 0.982 (inactive)
35 | CNCCc1ccccn1 [Betahistine mesylate] | 0.997 (inactive)
36 | C[C@]12C=CC(=O)C=C1CC[C@@H]1[C@@H]2C(=O)C[C@@]2(C)[C@H]1CC[C@]2(O)C(=O)CO [Prednisone] | 1.01 (inactive)
37 | C[N+](C)(C)CCCCCC[N+](C)(C)C [Hexamethonium dibromide dihydrate] | 0.947 (inactive)
38 | CCCCNC(=O)NS(=O)(=O)c1ccc(C)cc1 [Tolbutamide] | 1.01 (inactive)
39 | COc1cc2nc(N3CCN(C(=O)C4CCCO4)CC3)nc(N)c2cc1OC (stereo not given) [Terazosin hydrochloride] | 0.998 (inactive)
40 | CC(=O)N1CCN(c2ccc(OCC3COC(Cn4ccnc4)(c4ccc(Cl)cc4Cl)O3)cc2)CC1 (stereo not given) [Ketoconazole] | 1.01 (inactive)

— the supplement of paper PMC12350171
